Values joined by “and” are separate entries in the source; they are usually repeats but may differ in a detail not shown here. Equal values may be shown once. Compounds without any hit were thinned out: in the full panel of roughly 83,000, 20% have a hit.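 Percent growth is the endpoint: 0 to 100 indicates growth inhibition (40 means 60% inhibition), 0 means no net growth, and negative values indicate cell death.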 Active and inactive are the calls of the source. Rule for the calls: active = growth percent below 10; inactive = the rest.
What was measured:
Assay in all cases: NCI-60 one-dose screen, 48 h (100 = growth as untreated, 0 = no growth, -100 = all killed)
Conditions in all cases: 10 µM unless noted
HCT-15 colon = test system: HCT-15 colon
HT29 colon = test system: HT29 colon
SNB-75 CNS = test system: SNB-75 CNS
SNB-19 CNS = test system: SNB-19 CNS
U251 CNS = test system: U251 CNS
PC-3 prostate = test system: PC-3 prostate
SK-MEL-5 melanoma = test system: SK-MEL-5 melanoma
UACC-62 melanoma = test system: UACC-62 melanoma
LOX IMVI melanoma = test system: LOX IMVI melanoma
SK-MEL-2 melanoma = test system: SK-MEL-2 melanoma
EKVX NSCLC = test system: EKVX NSCLC
SN12C renal = test system: SN12C renal
UO-31 renal = test system: UO-31 renal
TK-10 renal = test system: TK-10 renal
ACHN renal = test system: ACHN renal
CAKI-1 renal = test system: CAKI-1 renal
CCRF-CEM leukemia = test system: CCRF-CEM leukemia
MOLT-4 leukemia = test system: MOLT-4 leukemia
SK-MEL-28 melanoma = test system: SK-MEL-28 melanoma
A498 renal = test system: A498 renal

Measured: growth

CCCCCn1sc(=O)n(Cc2ccc(CNC(=O)C(C)c3ccc(CC(C)C)cc3)cc2)c1=O (configuration not stated)
106% (inactive) and -18.6% (active): SK-MEL-2 melanoma
87.4% (inactive) and 8.32% (active): U251 CNS
91.2% (inactive) and -73% (active): CAKI-1 renal
inactive: SNB-19 CNS 98.7% and 43.3%
96.9% (inactive) and -65.7% (active): EKVX NSCLC
94.3% (inactive) and -20.9% (active): SNB-75 CNS
106% (inactive) and -86.8% (active): TK-10 renal
101% (inactive) and -4.68% (active): MOLT-4 leukemia
112% (inactive) and -52.1% (active): HT29 colon
95.3% (inactive) and -52.9% (active): SN12C renal
104% (inactive) and -92.7% (active): LOX IMVI melanoma
92.4% (inactive) and -100% (active): ACHN renal
96.9% (inactive) and -65.1% (active): UACC-62 melanoma
93.7% (inactive) and -64.4% (active): PC-3 prostate
101% (inactive) and -89.2% (active): SK-MEL-5 melanoma
85.8% (inactive) and -100% (active): UO-31 renal
95.8% (inactive) and 2.99% (active): CCRF-CEM leukemia
101% (inactive) and -35% (active): HCT-15 colon

Cn1cc(-c2cc3c(Nc4ccc(CC(=O)Nc5cc(C(C)(C)C)on5)cc4)ncnc3[nH]2)cn1
active: HT29 colon -8.17% and -11.7% | SNB-75 CNS -44.8% and -42.3% | SNB-19 CNS 2.07% and 3.84% | U251 CNS 0.087% and -9.38% | PC-3 prostate -21.4% and 1.57% | SK-MEL-5 melanoma -50.7% and 1.16% | LOX IMVI melanoma 1.91% and 2.35% | SK-MEL-28 melanoma -20.2% and -18.4% | SK-MEL-2 melanoma -60.5% and -81% | SN12C renal -10.9% and -7.98% | UO-31 renal -11.4% and 9.42% | TK-10 renal 0.328% and -17.2% | ACHN renal -6.75% and 6.73% | CAKI-1 renal -10.5% and 7.18% | A498 renal -60.1% | MOLT-4 leukemia 9.74% and 5.37%
14.3% (inactive) and 5.35% (active): CCRF-CEM leukemia
6.89% (active) and 10.1% (inactive): EKVX NSCLC
inactive: HCT-15 colon 17.5% and 34.6%

O=C(O)CCCCc1ccc([N+](=O)[O-])cc1
inactive: HCT-15 colon 101% | HT29 colon 105% and 98.1% | SNB-75 CNS 98.7% and 89.7% | SNB-19 CNS 101% and 105% | U251 CNS 97.4% and 108% | PC-3 prostate 88.5% and 86.5% | SK-MEL-5 melanoma 107% and 105% | UACC-62 melanoma 104% and 90.4% | LOX IMVI melanoma 92.7% and 107% | SK-MEL-2 melanoma 98.9% and 113% | EKVX NSCLC 107% and 126% | SN12C renal 98.9% and 96.5% | UO-31 renal 82.4% and 73.3% | TK-10 renal 106% and 99.4% | ACHN renal 103% and 98.5% | CAKI-1 renal 107% and 102% | A498 renal 84.4% and 127% | CCRF-CEM leukemia 97.1% and 91.2%

Oc1ccccc1C=NCC1CCC(CN=Cc2ccccc2O)CC1 (configuration not stated)
inactive: HT29 colon 17.1% | SNB-75 CNS 101% | SNB-19 CNS 94.6% | U251 CNS 78.4% | PC-3 prostate 77.8% | SK-MEL-5 melanoma 92.8% | UACC-62 melanoma 88.7% | LOX IMVI melanoma 80.2% | SK-MEL-2 melanoma 12.8% | EKVX NSCLC 109% | SN12C renal 91% | UO-31 renal 72.4% | TK-10 renal 98.2% | CAKI-1 renal 46.1% | MOLT-4 leukemia 75.6%
active: HCT-15 colon 7.98% | ACHN renal -13.8%

O=C(CN1CCOCC1)N1CCOCC1
inactive: HCT-15 colon 111% and 98% | HT29 colon 91% | SNB-75 CNS 106% and 104% | SNB-19 CNS 103% and 105% | U251 CNS 107% | PC-3 prostate 90.8% | SK-MEL-5 melanoma 107% and 105% | LOX IMVI melanoma 99.6% and 100% | SK-MEL-28 melanoma 123% and 107% | SK-MEL-2 melanoma 109% | EKVX NSCLC 117% and 84% | UO-31 renal 68% and 80% | TK-10 renal 96.8% and 104% | ACHN renal 108% and 98.9% | CAKI-1 renal 105% and 88.3% | A498 renal 108% | CCRF-CEM leukemia 106% | MOLT-4 leukemia 97.9% and 103%

NC(=O)c1ccccc1OCC(O)CO (configuration not stated)
inactive: HCT-15 colon 98.1% | HT29 colon 105% | SNB-75 CNS 84.5% | SNB-19 CNS 102% | U251 CNS 99.5% | PC-3 prostate 103% | SK-MEL-5 melanoma 101% | UACC-62 melanoma 98.5% | LOX IMVI melanoma 104% | SK-MEL-28 melanoma 105% | SK-MEL-2 melanoma 103% | UO-31 renal 99.7% | TK-10 renal 110% | ACHN renal 103% | CAKI-1 renal 97.5% | A498 renal 94.6% | CCRF-CEM leukemia 93.6% | MOLT-4 leukemia 108%

CCCCCCCCCCCCCCCCOc1ccc(C)cc1
inactive: HCT-15 colon 108% | HT29 colon 106% | SNB-75 CNS 104% | SNB-19 CNS 109% | U251 CNS 101% | PC-3 prostate 102% | SK-MEL-5 melanoma 108% | UACC-62 melanoma 105% | LOX IMVI melanoma 87.3% | SK-MEL-2 melanoma 115% | EKVX NSCLC 99.7% | SN12C renal 104% | UO-31 renal 81.5% | TK-10 renal 109% | ACHN renal 104% | CAKI-1 renal 105% | A498 renal 92.3% | CCRF-CEM leukemia 127% | MOLT-4 leukemia 103%

COC(=O)c1nc(N)nc(C(=O)OC)c1C(=O)c1ccc(OC)cc1
inactive: HCT-15 colon 107% and 42% | HT29 colon 113% and 68.2% | SNB-75 CNS 95.2% and 76% | SNB-19 CNS 98.1% and 69.9% | U251 CNS 106% and 49.6% | PC-3 prostate 99% and 46% | SK-MEL-5 melanoma 104% and 57.4% | LOX IMVI melanoma 97.7% and 52.8% | SK-MEL-28 melanoma 116% and 69% | SK-MEL-2 melanoma 108% and 77.3% | EKVX NSCLC 101% and 59.3% | SN12C renal 113% and 78.5% | UO-31 renal 89.6% and 66.3% | TK-10 renal 105% and 92.8% | ACHN renal 104% and 52.9% | CAKI-1 renal 94.8% and 73.6% | A498 renal 133% and 141% | CCRF-CEM leukemia 104% and 39.7% | MOLT-4 leukemia 136% and 12.8%

COc1ccccc1C(C)=O
inactive: HCT-15 colon 108% and 95.7% | HT29 colon 114% and 102% | SNB-75 CNS 105% and 85.1% | SNB-19 CNS 116% and 109% | U251 CNS 107% and 106% | PC-3 prostate 89.7% and 96.9% | SK-MEL-5 melanoma 105% and 110% | UACC-62 melanoma 109% and 108% | LOX IMVI melanoma 103% and 60.6% | SK-MEL-2 melanoma 109% | EKVX NSCLC 98% | SN12C renal 118% and 108% | UO-31 renal 89.4% and 96.5% | TK-10 renal 118% and 99.4% | ACHN renal 105% and 102% | CAKI-1 renal 99.5% and 112% | CCRF-CEM leukemia 102% | MOLT-4 leukemia 95.4% and 99.1%

NC(=O)C1CC2C=CC1C2 (configuration not stated)
inactive: HCT-15 colon 107% and 106% | HT29 colon 107% and 114% | SNB-75 CNS 87% and 93.8% | SNB-19 CNS 92.1% | U251 CNS 98.7% and 99.8% | PC-3 prostate 100% and 98.4% | SK-MEL-5 melanoma 99.9% and 109% | UACC-62 melanoma 102% and 94.3% | LOX IMVI melanoma 90.1% and 94.2% | SK-MEL-2 melanoma 98.6% and 112% | EKVX NSCLC 102% and 94.7% | SN12C renal 103% and 99.6% | UO-31 renal 100% and 86.8% | TK-10 renal 120% and 117% | ACHN renal 101% and 95.3% | CAKI-1 renal 76.1% and 69.2% | CCRF-CEM leukemia 118% and 96.2% | MOLT-4 leukemia 103% and 102%

— PubChem BioAssay (NCI)
